Of roughly 8,800 targets only a part is listed; those with a hit were picked by preference. About 0.5% of all pairs of compound and target were hits. Unmarked numbers belong to inactive results.
Columns and labels:
Assay in all cases: log2 fold change, soluble protein after heating vs DMSO (PISA); higher = thermal stabilisation; K562 lysate, 10 uM; active = over 0.2 and 3.5 SD of the protein, either way, in both replicates (recomputed)
vemurafenib = compound: CCCS(=O)(=O)Nc1ccc(F)c(C(=O)c2c[nH]c3ncc(-c4ccc(Cl)cc4)cc23)c1F [vemurafenib]
Procedure, shortened: (§1)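 Log-two fold change in thermal stability relative to solvent controls is reported from duplicates. For each sample, crude K562 extract from dounce-homogenised pellets in PBS pH 7.4 with 1 mM MgCl2, at 1 mg/mL protein, was treated with 10 μM compound for 30 min. Aliquots heated for 3 min across 48°C-58°C were pooled, brought to 0.5% NP-40 at 4°C and cleared at 21,000xg for 90 min. The supernatant was quantified by TMTpro 16plex LC-MS/MS with channel sums equalised.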

[1] = compound: CCCS(=O)(=O)Nc1ccc(F)c(C(=O)c2c[nH]c3ncc(Cl)cc23)c1F
Procedure, shortened: as §1

barasertib = compound: CCN(CCCOc1ccc2c(Nc3cc(CC(=O)Nc4cccc(F)c4)[nH]n3)ncnc2c1)CCOP(=O)(O)O [barasertib]
Procedure, shortened: as §1

[2] = compound: CC[C@@H]1C(=O)N(C)c2cnc(Nc3ccc(C(=O)NC4CCN(C)CC4)cc3OC)nc2N1C1CCCC1
Procedure, shortened: as §1

volasertib = compound: CC[C@@H]1C(=O)N(C)c2cnc(Nc3ccc(C(=O)N[C@H]4CC[C@H](N5CCN(CC6CC6)CC5)CC4)cc3OC)nc2N1C(C)C [volasertib]
Procedure, shortened: as §1

[3] = compound: CCn1c(C(=O)N(C2CC2)C2CC2)cc2c3c(ncn3C)c(Nc3cc(C)n(C)n3)nc21
Procedure, shortened: as §1

[4] = compound: CCn1cc(-c2ccnc3[nH]c(-c4cccc(CN(C)C)c4)cc23)c(-c2ccc(NC(=O)N(C)C)cc2)n1
Procedure, shortened: as §1

[5] = compound: CN1CCC(CNc2ccc3ncc(-c4cccc(OC(F)(F)F)c4)n3n2)CC1
Procedure, shortened: as §1

saracatinib = compound: CN1CCN(CCOc2cc(OC3CCOCC3)c3c(Nc4c(Cl)ccc5c4OCO5)ncnc3c2)CC1 [saracatinib]
Procedure, shortened: as §1

sotrastaurin = compound: CN1CCN(c2nc(C3=C(c4c[nH]c5ccccc45)C(=O)NC3=O)c3ccccc3n2)CC1 [sotrastaurin]
Procedure, shortened: as §1

alvocidib = compound: CN1CC[C@H](c2c(O)cc(O)c3c(=O)cc(-c4ccccc4Cl)oc23)[C@H](O)C1 [alvocidib]
Procedure, shortened: as §1

Tubastatin A = compound: CN1CCc2c(c3ccccc3n2Cc2ccc(C(=O)NO)cc2)C1 [Tubastatin A]
Procedure, shortened: as §1

[6] = compound: CNC(=O)C1=CC=CC=C1NC2=NC(=NC=C2Cl)NC3=C(C=C(C=C3)N4CCOCC4)OC
Procedure, shortened: as §1

defactinib = compound: CNC(=O)c1ccc(Nc2ncc(C(F)(F)F)c(NCc3nccnc3N(C)S(C)(=O)=O)n2)cc1 [defactinib]
Procedure, shortened: as §1

[7] = compound: CNc1nc(-c2ccc3c(N)n[nH]c3c2)cc(N2C[C@@H](C(=O)NC3CCCCC3)CC[C@H]2C)n1
Procedure, shortened: as §1

encorafenib = compound: COC(=O)N[C@@H](C)CNc1nccc(-c2cn(C(C)C)nc2-c2cc(Cl)cc(NS(C)(=O)=O)c2F)n1 [encorafenib]
Procedure, shortened: as §1

[8] = compound: COC(=O)[C@H](CCSC)NC(=O)C1=C(C=C(C=C1)NC[C@H](CS)N)C2=CC=CC=C2
Procedure, shortened: as §1

alisertib = compound: COc1cc(Nc2ncc3c(n2)-c2ccc(Cl)cc2C(c2c(F)cccc2OC)=NC3)ccc1C(=O)O [alisertib]
Procedure, shortened: as §1

[9] = compound: COc1cc2nc(-c3cc(F)ccc3O)nc(N[C@@H]3CNC[C@H]3C(C)(C)O)c2cc1OC
Procedure, shortened: as §1

gefitinib = compound: COc1cc2ncnc(Nc3ccc(F)c(Cl)c3)c2cc1OCCCN1CCOCC1 [gefitinib]
Procedure, shortened: as §1

Chain of UniProt Q08AE8 (Q08AE8 whole entry, looked up): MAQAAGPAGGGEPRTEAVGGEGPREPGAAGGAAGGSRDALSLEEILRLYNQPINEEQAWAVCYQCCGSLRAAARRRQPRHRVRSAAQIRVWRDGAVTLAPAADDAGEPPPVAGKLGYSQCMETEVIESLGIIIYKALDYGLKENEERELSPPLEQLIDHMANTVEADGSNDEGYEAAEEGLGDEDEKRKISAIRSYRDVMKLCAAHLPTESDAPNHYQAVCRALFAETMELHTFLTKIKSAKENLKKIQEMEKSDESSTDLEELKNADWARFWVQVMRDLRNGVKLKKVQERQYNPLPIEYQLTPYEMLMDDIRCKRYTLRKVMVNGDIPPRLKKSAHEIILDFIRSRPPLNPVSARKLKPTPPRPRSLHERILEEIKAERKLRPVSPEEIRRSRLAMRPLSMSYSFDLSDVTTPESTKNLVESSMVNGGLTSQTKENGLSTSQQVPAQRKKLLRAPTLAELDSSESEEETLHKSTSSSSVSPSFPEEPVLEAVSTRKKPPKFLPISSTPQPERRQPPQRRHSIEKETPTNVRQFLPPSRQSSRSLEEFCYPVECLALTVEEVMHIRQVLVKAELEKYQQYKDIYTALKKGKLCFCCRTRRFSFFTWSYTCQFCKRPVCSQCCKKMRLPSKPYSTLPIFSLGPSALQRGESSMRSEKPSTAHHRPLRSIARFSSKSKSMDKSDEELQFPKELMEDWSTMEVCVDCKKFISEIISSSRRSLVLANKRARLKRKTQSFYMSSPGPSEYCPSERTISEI
Chain of UniProt Q8NDV3 (Q8NDV3 whole entry, looked up): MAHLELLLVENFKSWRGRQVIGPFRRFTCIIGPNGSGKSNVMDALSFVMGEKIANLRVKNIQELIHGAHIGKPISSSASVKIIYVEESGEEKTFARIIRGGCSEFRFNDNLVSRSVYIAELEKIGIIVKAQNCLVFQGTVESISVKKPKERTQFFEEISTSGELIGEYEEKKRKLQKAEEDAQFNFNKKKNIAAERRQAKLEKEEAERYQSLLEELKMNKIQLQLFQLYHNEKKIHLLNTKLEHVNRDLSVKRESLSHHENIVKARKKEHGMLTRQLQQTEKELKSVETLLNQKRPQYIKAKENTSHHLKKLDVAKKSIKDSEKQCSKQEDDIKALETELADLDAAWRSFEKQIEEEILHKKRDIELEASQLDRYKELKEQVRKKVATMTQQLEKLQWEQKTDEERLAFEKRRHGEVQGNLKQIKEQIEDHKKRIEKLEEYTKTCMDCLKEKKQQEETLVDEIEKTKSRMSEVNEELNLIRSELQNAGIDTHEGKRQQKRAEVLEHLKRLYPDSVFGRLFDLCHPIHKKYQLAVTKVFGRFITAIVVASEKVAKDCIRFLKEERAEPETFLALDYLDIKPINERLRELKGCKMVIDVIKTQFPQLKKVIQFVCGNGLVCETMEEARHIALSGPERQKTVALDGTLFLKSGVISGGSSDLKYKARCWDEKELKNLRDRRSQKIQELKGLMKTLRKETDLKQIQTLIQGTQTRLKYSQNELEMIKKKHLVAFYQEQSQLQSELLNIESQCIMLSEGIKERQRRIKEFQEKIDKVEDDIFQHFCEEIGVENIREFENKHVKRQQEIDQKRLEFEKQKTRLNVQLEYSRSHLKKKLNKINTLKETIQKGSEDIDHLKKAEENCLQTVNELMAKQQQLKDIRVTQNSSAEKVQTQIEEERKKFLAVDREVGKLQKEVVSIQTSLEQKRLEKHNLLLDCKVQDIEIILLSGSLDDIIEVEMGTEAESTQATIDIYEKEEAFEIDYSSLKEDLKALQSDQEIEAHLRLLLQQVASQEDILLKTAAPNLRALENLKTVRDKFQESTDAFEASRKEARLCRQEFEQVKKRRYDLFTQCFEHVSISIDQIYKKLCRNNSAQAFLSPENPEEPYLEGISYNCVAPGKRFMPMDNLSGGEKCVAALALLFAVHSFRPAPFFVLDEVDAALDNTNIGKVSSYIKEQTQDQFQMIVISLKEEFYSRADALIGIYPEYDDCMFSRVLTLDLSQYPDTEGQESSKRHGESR
Chain of UniProt Q96BI1 (Q96BI1 whole entry, looked up): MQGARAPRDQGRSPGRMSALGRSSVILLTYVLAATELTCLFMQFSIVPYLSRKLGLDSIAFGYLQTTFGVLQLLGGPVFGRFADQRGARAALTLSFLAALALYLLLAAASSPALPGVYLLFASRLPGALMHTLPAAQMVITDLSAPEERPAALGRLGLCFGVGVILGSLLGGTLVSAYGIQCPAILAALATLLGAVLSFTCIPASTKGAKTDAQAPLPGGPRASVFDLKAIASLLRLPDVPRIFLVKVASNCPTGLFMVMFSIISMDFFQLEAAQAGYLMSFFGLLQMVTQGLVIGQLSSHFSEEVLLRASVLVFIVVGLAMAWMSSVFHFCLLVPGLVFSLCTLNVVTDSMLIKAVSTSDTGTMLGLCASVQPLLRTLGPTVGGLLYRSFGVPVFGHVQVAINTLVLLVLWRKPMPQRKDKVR
Chain of UniProt Q9H7B4 (Q9H7B4 whole entry, looked up): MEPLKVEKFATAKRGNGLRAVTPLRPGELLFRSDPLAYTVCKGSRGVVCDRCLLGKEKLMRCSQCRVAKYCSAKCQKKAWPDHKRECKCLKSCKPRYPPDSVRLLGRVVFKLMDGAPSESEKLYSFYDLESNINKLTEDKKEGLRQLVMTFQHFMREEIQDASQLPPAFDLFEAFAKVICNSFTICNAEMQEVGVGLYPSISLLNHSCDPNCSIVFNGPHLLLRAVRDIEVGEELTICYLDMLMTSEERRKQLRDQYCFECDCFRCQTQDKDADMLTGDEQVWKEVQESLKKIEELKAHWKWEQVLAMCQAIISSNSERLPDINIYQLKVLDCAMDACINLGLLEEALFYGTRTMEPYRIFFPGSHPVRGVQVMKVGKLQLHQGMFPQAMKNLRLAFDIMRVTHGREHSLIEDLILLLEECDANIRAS
Chain of UniProt O00506 (O00506 whole entry, looked up): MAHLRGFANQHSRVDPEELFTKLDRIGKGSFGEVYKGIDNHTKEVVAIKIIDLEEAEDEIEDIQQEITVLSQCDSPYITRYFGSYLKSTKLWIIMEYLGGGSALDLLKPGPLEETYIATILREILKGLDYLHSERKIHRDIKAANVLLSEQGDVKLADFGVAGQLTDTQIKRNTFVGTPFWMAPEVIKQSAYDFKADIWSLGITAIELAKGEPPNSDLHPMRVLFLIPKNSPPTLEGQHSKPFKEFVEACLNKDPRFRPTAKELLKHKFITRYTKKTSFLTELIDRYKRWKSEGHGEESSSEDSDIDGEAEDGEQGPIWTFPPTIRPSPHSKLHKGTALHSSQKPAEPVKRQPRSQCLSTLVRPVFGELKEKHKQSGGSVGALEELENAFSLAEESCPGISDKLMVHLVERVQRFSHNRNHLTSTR
Chain of UniProt Q8TCT8 (Q8TCT8 whole entry, looked up): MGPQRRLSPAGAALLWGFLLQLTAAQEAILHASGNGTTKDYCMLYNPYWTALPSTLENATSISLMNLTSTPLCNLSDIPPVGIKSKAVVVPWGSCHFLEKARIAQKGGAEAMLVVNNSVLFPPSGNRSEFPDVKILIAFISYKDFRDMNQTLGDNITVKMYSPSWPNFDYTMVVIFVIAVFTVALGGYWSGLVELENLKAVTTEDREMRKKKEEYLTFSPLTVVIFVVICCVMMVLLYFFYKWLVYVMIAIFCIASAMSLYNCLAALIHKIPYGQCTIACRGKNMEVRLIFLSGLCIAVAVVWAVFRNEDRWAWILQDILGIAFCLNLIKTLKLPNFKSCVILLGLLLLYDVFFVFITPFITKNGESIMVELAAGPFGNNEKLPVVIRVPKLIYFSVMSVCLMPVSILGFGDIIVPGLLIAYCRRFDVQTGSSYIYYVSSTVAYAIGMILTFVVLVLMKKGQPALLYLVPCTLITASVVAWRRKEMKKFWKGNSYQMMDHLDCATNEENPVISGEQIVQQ
Chain of UniProt Q16637 (Q16637 whole entry, looked up): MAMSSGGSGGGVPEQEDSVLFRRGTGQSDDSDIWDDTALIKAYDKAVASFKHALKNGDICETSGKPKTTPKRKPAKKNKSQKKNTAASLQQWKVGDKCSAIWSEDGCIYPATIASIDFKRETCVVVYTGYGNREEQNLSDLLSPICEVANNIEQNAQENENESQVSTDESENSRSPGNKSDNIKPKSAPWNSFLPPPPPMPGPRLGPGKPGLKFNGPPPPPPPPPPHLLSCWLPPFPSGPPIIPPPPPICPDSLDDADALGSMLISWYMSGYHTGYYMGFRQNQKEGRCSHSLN
Chain of UniProt Q99961 (Q99961 whole entry, looked up): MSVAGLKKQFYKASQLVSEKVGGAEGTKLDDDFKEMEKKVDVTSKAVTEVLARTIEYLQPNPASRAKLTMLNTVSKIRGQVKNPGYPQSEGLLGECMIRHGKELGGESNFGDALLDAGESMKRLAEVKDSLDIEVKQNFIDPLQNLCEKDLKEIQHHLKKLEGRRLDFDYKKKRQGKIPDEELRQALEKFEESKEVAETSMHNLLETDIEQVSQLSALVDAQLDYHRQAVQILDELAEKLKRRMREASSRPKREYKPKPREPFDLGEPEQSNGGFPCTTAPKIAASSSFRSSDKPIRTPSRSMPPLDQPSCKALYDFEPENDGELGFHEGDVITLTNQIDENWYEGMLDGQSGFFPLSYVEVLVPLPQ
Chain of UniProt O60225 (O60225 whole entry, looked up): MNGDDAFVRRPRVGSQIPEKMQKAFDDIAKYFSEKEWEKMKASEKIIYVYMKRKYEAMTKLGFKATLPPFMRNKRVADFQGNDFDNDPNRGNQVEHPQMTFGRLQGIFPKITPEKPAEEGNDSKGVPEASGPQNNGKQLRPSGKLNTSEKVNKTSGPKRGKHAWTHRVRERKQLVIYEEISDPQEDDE
Chain of UniProt Q96H78 (Q96H78 whole entry, looked up): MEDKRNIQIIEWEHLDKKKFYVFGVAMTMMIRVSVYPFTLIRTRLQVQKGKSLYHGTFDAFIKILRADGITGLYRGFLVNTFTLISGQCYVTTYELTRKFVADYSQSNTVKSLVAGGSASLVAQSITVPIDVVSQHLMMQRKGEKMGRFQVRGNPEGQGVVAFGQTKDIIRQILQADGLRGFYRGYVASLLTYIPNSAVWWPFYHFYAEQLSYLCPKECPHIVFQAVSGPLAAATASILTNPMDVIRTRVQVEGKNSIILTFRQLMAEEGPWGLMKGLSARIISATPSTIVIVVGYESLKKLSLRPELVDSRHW

Target	log2 fold change (vemurafenib)	log2 fold change [1]	log2 fold change (barasertib)	log2 fold change [2]	log2 fold change (volasertib)	log2 fold change [3]	log2 fold change [4]	log2 fold change [5]	log2 fold change (saracatinib)	log2 fold change (sotrastaurin)	log2 fold change (alvocidib)	log2 fold change (Tubastatin A)	log2 fold change [6]	log2 fold change (defactinib)	log2 fold change [7]	log2 fold change (encorafenib)	log2 fold change [8]	log2 fold change (alisertib)	log2 fold change [9]	log2 fold change (gefitinib)
STK25 (UniProt O00506)	-0.018	-0.005	0.017	-0.034	-0.078	-0.042	-0.037	0.016	-0.026	0.022	-0.016	-0.093	0.023	0.147	-0.023	0.025	-0.04	-0.007	0.036	-0.065
SH3GL1 (UniProt Q99961)	-0.002	-0.01	-0.019	0.044	-0.004	0.018	0.044	-0.022	0.011	-0.03	0.017	-0.109	0.01	0.03	-0.003	-0.02	-0.042	-0.011	0.009	0.002
SLC25A44 (UniProt Q96H78)	0.014	0.015	0.007	0.002	0.06	0.307	0.021	0.17	-0.041	0.062	-0.05	0.007	-0.221	0.064	0.14	0.015	-0.013		0.099	
SPIRE1 (UniProt Q08AE8)	0.009	0.05	0.023	0.051	-0.016	0.003	-0.298	0.077	0.017	0.089	-0.101	0.02	0.038	-0.024	0.084	-0.046	-0.036	0.02	0.076	0.049
SORBS3 (UniProt O60504)	-0.092	0.067	-0.032	0.034	-0.129	-0.05	-0.025	0.004	0.052	-0.011	0	-0.095	0.032	-0.062	0.059	0.02	-0.143		0.065	
SMC1B isoform 3 (UniProt Q8NDV3)	0.149	0.002	0.003	-0.073	0.024	-0.071			0.055	-0.02		0.038	0	0.147	0.028	0.039	-0.03	0.027	-0.03	0.044
SLC22A18 (UniProt Q96BI1)	0.026	0.046	-0.059	0.044	0.08		0.026	-0.032		0.073	-0.035		0.052	-0.076		0.009	-0.013		-0.077	
SPPL2A (UniProt Q8TCT8)	0.312	0.023	0.077	-0.016	0.011	-0.062	-0.196	0.202		-0.029	0.013	0.107	0.103	-0.054		0.124	-0.063		0.099	
SMYD3 (UniProt Q9H7B4)	0.036	0.013	0.017	-0.137	-0.051	-0.02			0.045	-0.005		-0.122	-0.018	0.036	0.028	0.022	0.071	-0.044	0	0.034
STMN3 (UniProt Q9NZ72)	-0.123	-0.006	0.098	0.096	0.002	-0.066			0.053	0.009		0.009	0.014	0.023	0.029	-0.015	-0.021	-0.082	-0.012	-0.041
SMN1 (UniProt Q16637)	0.031	0.075	-0.056	-0.026	0	-0.037	-0.073	-0.031	0.053	-0.039	-0.05	-0.173	0.017	-0.023	-0.01	0.03	0.149	0.062	-0.024	-0.064
SSX5 isoform 2 (UniProt O60225)	0.143	0.062	-0.065	-0.188	0.013	0.031	-0.926 (active)	0.049			-0.096	-0.015	0.038	-0.026		-0.082	-0.271	-0.172	-0.002	0.005

From the supplement of paper PMC10849652
